{
  "source": "PubChem BioAssay (NCI)",
  "note": "This is part of a sample that, as a whole, favours compounds with a hit. Of some 83,000 tested, about 20% had one in any assay.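 96-well plates, one dose, 48 hours. Percent growth reported; active if below 10.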 Activity calls are given as the source filed them.",
  "data": [
    {"tested_on": "SK-MEL-5 melanoma", "test": "NCI-60 one-dose screen, 48 h (100 = growth as untreated, 0 = no growth, -100 = all killed)", "settings": "10 µM unless noted", "protocol": "Growth inhibition of the SK-MEL-5 human tumor cell line is measured as a screen for anti-cancer activity. Cells are grown in 96 well plates and exposed to the test compound for 48 hours. Compounds are tested at a single concentration, which is 10^-5 M for most compounds. The reported endpoint is percent growth (GI% or GIPRCNT), where numbers from 0 - 100% represent growth inhibition, and numbers from -100% - 0 represent cell death. For example, a value of 40 represents 60% growth inhibition. A value of 0 means no net growth occurred over the course of the experiment. A value of -40 indicates 40% of cells at the beginning of the experiment died by the end of the experiment. A value of -100 means all cells are dead at the end of the experiment.\nNCI-60 Human Tumor Cell Lines Screen was performed using the standard one-dose NCI protocol, which is described in more detail at https://dtp.cancer.gov/discovery_development/nci-60/default.htm.\nCompounds with GIPRCNT values below 10 were considered active. Activity score was based on GIPRCNT using the following formula: […]\nScore is 0 for GIPRCNT values of 100 or above, 50 for GIPRCNT values of 0, and 100 for GIPRCNT values of -100.", "values": [
      {"molecule": "Cc1nc(/N=C(N)/N=C(\\N)c2cccc(Br)c2)sc1C", "growth": "69.8% (inactive)"},
      {"molecule": "COc1ccc(-c2c3c(cn2Cc2cccc(OC)c2)-c2oncc2CCC3)cc1", "growth": "100% (inactive)"},
      {"molecule": "CCCNNC(=O)c1ccc(-c2ccc(NC(=O)CCCCCCC(=O)N[C@H](C(=O)N3C[C@H](O)C[C@H]3C(=O)N[C@@H](C)c3ccc(-c4scnc4C)cc3)C(C)(C)C)cc2)cc1", "growth": "-0.921% (active)"},
      {"molecule": "CCCCCCCCCCCC(=O)NC(C)(C)C(=O)N1CCCC1C(=O)NC(C)(C)C(=O)NC(C)(C)C(=O)N1CCCC1C(=O)NC(C)(C)C(=O)NC(C)(C)C(=O)N1CCCC1C(=O)NC(C)C(=O)NCCC(=O)NC(C)C(=O)NC(C)(C)C(=O)NC(C)(C)C(=O)NC(C)(C)C(=O)NCCC(=O)NC(C)(C)C(=O)NC(C)(C)C(=O)NC(C)(C)C(=O)NC(C)C(=O)NCCC(=O)O", "note": "(stereo not given)", "growth": "-98.5% (active)"},
      {"molecule": "Cc1[nH]c(C(=O)Nc2ccccc2OCc2cccc(C(=O)NC3CCNC3)c2)c(Cl)c1Cl", "note": "(stereo not given)", "growth": "97.6% (inactive)"},
      {"molecule": "CN1CCN(CCNc2nc(-c3cccc(NS(=O)(=O)c4cccc5c(N(C)C)cccc45)c3)cs2)CC1", "growth": "12.2% (inactive)"},
      {"molecule": "COc1cc2oc(-c3cccc(NC(=O)[C@@H](N)C(C)C)c3)cc(=O)c2c(OC)c1OC", "growth": "99.1% (inactive)"},
      {"molecule": "Brc1cccc(-c2cc(-c3ccc4c(c3)OC=CO4)[nH]n2)c1", "growth": "22.8% (inactive)"},
      {"molecule": "COc1cccc(N2CCN(C3=C(Cl)C(=O)c4ncccc4C3=O)CC2)c1", "growth": "97.3% (inactive)"},
      {"molecule": "O=C(COc1ccc(/C=C2\\C(=O)Nc3cc(Cl)ccc32)cc1)Nc1ccc(Cl)cc1", "growth": "72.8% (inactive)"},
      {"molecule": "COc1ccc(NC2=C(Br)C(=O)C(C)=C(C)C2=O)cc1OC", "growth": "69.7% (inactive)"},
      {"molecule": "N#C/C(=C\\c1cccc2c1OCO2)C(=O)Nc1sc2c(c1C#N)CCCC2", "growth": "101% (inactive)"},
      {"molecule": "N#C/C(=C\\c1ccc(-c2ccc(Cl)cc2)o1)C(=O)Nc1ncc(Cc2ccc(Br)cc2)s1", "growth": "51.9% (inactive)"},
      {"molecule": "NS(=O)(=O)c1nnc(/N=C/c2c(O)[nH]c3ccccc23)s1", "growth": "98.5% (inactive)"},
      {"molecule": "Brc1ccc2[nH]cc(-c3nn4cc(-c5nccs5)nc4s3)c2c1", "growth": "73.1% (inactive)"},
      {"molecule": "NC1=NC2(CCCC2)N(c2ccc(S(=O)(=O)Nc3nccs3)cc2)C(N)=N1", "growth": "100% (inactive)"},
      {"molecule": "COc1ccc(C2C(C#N)=C(/N=C/c3ccc(Cl)cc3)Oc3c2sc2c(C)cccc32)cc1", "note": "(stereo not given)", "growth": "27.8% (inactive)"},
      {"molecule": "N#Cc1c(-c2cccs2)cc(-c2cnccn2)nc1SCC(=O)N/N=C/c1cccs1", "growth": "20.5% (inactive)"},
      {"molecule": "CCCCSC1=C(Cl)CN(c2ccccc2)C1=O", "growth": "101% (inactive)"},
      {"molecule": "Cc1[nH]c(C(=O)Nc2ccccc2OCc2cccc(C(=O)NC3CCCNC3)c2)c(Cl)c1Cl", "note": "(stereo not given)", "growth": "-22.9% (active)"},
      {"molecule": "Oc1[nH]c2ccc(Cl)cc2c1N=Nc1nc(N=Nc2c(O)[nH]c3ccc(Cl)cc23)nc(N2CCCCC2)n1", "growth": "87% (inactive)"},
      {"molecule": "CCCCCCNC(=O)Oc1ccc(/C(=C(/C)c2ccc(Cl)cc2)c2ccc(OCCN3CCCCCC3)cc2)cc1", "growth": "73.6% (inactive)"},
      {"molecule": "CNC(=O)c1cc(-c2ccc(NC(=S)Nc3cccc(C(F)(F)F)c3)cc2)nc2cccnc12", "growth": "96.2% (inactive)"},
      {"molecule": "Cc1[nH]c(C(=O)Nc2ccc(C(N)=O)cc2N2CCOC(C)C2)c(Cl)c1Cl", "note": "(stereo not given)", "growth": "97.2% (inactive)"},
      {"molecule": "O=C(CSc1nc2ccccc2c(=O)n1-c1ccccc1)Nc1ccc(S(=O)(=O)Nc2nccs2)cc1", "growth": "66.5% (inactive)"},
      {"molecule": "N#Cc1c(-c2cccs2)c(C#N)c(=O)n(Cc2nc3ccccc3[nH]2)c1N", "growth": "95.1% (inactive)"},
      {"molecule": "Cc1csc(/N=C(N)/N=C(\\N)c2cccnc2)n1", "growth": "80.3% (inactive)"},
      {"molecule": "COc1ccc(/C=N\\NC(=O)c2cnn(CC(O)c3ccccc3)c2N)cc1OCc1ccc(Cl)cc1", "note": "(stereo not given)", "growth": "92.2% (inactive)"},
      {"molecule": "CCN(CC)CCOc1ccc(C(=C(C)c2ccc(OC)cc2)c2ccc(OCCN(CC)CC)cc2)cc1", "growth": "-94.1% (active)"},
      {"molecule": "O=c1oc2ccc(-c3ccc(F)cc3F)cc2c(=O)n1-c1ccc(Br)cc1F", "growth": "15% (inactive)"},
      {"molecule": "Cc1cc(=O)oc2cc(OCCCOc3ccc(/C=C/C(=O)Nc4ccc(Br)cc4)cc3)ccc12", "growth": "85% (inactive)"},
      {"molecule": "CC[C@]12C=CCN3CC[C@]4(C(=C(C(=O)OC)C1)Nc1cc5c(cc14)[C@@H]1[C@H](O5)[C@@H](O)[C@@]4(CC)CC(C(=O)OC)=C5Nc6cc(O)ccc6[C@@]56CCN1C46)C32", "note": "(stereo not given in full)", "growth": "-41.5% (active)"},
      {"molecule": "COc1ccc(C(C)=C(c2ccc(OCCN3CCCCCC3)cc2)c2ccc(OCCN3CCCCCC3)cc2)cc1", "growth": "-92% (active)"},
      {"molecule": "NC(=O)c1ncn2c(=O)n(CCF)nnc12", "growth": "92.5% (inactive)"},
      {"molecule": "COc1ccc(/C=N/NC(=O)c2c(N)nn(C)c2Nc2ccccc2)cc1Oc1ccccc1", "growth": "93.8% (inactive)"},
      {"molecule": "O=C(CSc1nc2ccccc2c(=O)n1-c1ccc(S(=O)(=O)Nc2ccc(Cl)nn2)cc1)Nc1ccc(S(=O)(=O)Nc2ccc(Cl)nn2)cc1", "growth": "97.2% (inactive)"},
      {"molecule": "C#CCN(C)CCCOc1ccc(NCc2ccc(C(=O)NO)cc2)cc1Cl", "growth": "9.67% (active)"},
      {"molecule": "CCOC(=O)c1ccc(NC2=C(Cl)C(=O)c3nc(C)ccc3C2=O)cc1", "growth": "63.6% (inactive)"},
      {"molecule": "Cc1ccc(S(=O)(=O)c2nc(-c3ccc(F)cc3)oc2S(C)(=O)=O)cc1", "growth": "98.4% (inactive)"},
      {"molecule": "COc1cccc2c1C=CC1(O2)Oc2cccc(OC)c2C=C1C", "note": "(stereo not given)", "growth": "24.6% (inactive)"}
    ]}
  ]
}
